In PubChem BioAssay (Tox21):
A number with no mark means an inactive call. Entries that show only a call come without a potency. Active and inactive are the calls of the source. The call rests on the fitted dose curve; in most records, active means well fitted curve in the direction sought with a large enough effect in the repeat runs; inconclusive means weak or mixed curves; inactive means flat fitted curve, though single readings scatter.
Potency means the concentration at half of the fitted maximal effect; tags describe the fitted curve by direction and shape or compound fluorescence and quenching.

Test: qHTS assay to test for compound auto fluorescence at 460 nm (blue) in HepG2 cell free culture (AID 720685)
Conditions: Cell-free culture medium, blue autofluorescence 405/460 nm; series mostly up to 91.3 µM; fluorescence, % of fluorescent control: at the top concentration
Source text: U.S. Tox21 Program National Center for Advancing Translational Sciences [NCATS] NIH Chemical Genomics Center [NCGC] U.S. Environmental Protection Agency [EPA] National Institutes of Environmental Health Sciences [NIEHS] National Toxicology Program [NTP] U.S. Food and Drug Administration [FDA] Tox21 Assay Overview: Compound auto fluorescence often interferes with screening of the compound library against various biological targets and signaling pathways. Some of these compounds may have fluorophoric properties. Such properties may interfere with the assay outputs resulting in false positives and/or negatives. To decrease such complications and ensure the compound activities are relevant in terms of biological response, the Tox21 10K compound library was screened for auto fluorescence. From the fluorophores used as reporter signals in our screening assays, the auto fluorescence equivalencies of compounds against three fluorophores have been evaluated: Triamterene, Fluorescein and Rose Bengal sodium for blue, green and red fluorescence, respectively. The fluorescence intensities were measured using Excitation/Emission wavelengths at 405/460nm, 485/535nm and 540/590nm for blue, green and red labels, respectively. This assay includes the blue fluorescence data.
Tox21 Assay Protocol Summary: 5 uL of culture medium (MEM containing 10% FBS) per well was dispensed into black wall/clear bottom 1536-well plates using a Multidrop Combi Dispenser (ThermoFisher Scientific, Waltham, MA). After 23 nL compound or DMSO vehicle was transferred into assay plate by a pintool work station (Kalypsys, San Diego, CA), fluorescence intensities in the assay plates were measured by an Envision (PerkinElmer, Shelton, CT) plate reader using three labels for measuring blue, green and red fluorescence at […] 460, 535 and 590nm respectively.
In the case of `O=S(=O)(O)c1cc(S(=O)(=O)O)c2c(N=Nc3ccccc3)c(O)ccc2c1`, the Potency is reported as “inactive”. With `Oc1ccc(OCc2ccccc2)cc1` the Potency was “inactive”. For `O=[N+]([O-])c1cc(N(CCO)CCO)ccc1NCCO`, the Potency was “inactive”. For `Cc1ccc(C(=O)O)o1`, the Potency was “inactive”. In the case of `OC[C@@H](O)[C@H](O)[C@H](O)[C@@H](O)CO`, the Potency is reported as “inactive”. In the case of `CC(=O)CCc1ccccc1`, the Potency is reported as “inactive”. For `CS(=O)(=O)c1ccc([C@@H](O)[C@@H](CO)NC(=O)C(Cl)Cl)cc1`, the Potency was “inactive”. For `Nc1nc2ncc(CNc3ccc(C(=O)N[C@@H](CCC(=O)O)C(=O)O)cc3)nc2c(=O)[nH]1`, the Potency was 35.5 µM [fluorescent] (active). With `CCCCOCCO` the Potency was “inactive”. In the case of `O=[N+]([O-])C(CO)(CO)CO`, the Potency is reported as “inactive”. For `CC[Si](OC(C)=O)(OC(C)=O)OC(C)=O`, the Potency was “inactive”. For `Cc1cc(NS(=O)(=O)c2ccc(N)cc2)no1`, the Potency was “inactive”. With `COCC(=O)O` the Potency was “inactive”. In the case of `CCCCCCCCCC(=O)O`, the Potency is reported as “inactive”. With `CCCCOCCOCCOC(=O)CCCCC(=O)OCCOCCOCCCC` the Potency was “inactive”. In the case of `CCCCC/C=C\C/C=C\CCCCCCCC(=O)OC`, the Potency is reported as “inactive”. With `O=S(=O)(Oc1ccc(Cl)cc1Cl)c1ccccc1` the Potency was “inactive”. For `O=S(=O)(O)CCS`, the Potency was “inactive”. In the case of `CCCCCCCCCCCCOCC1CO1` (stereo not given), the Potency is reported as “inactive”. With `O=C(O)c1cc(-c2ccccc2)nc2ccccc12` the Potency was “inactive”. With `CS(=O)(=O)Nc1ccc([N+](=O)[O-])cc1Oc1ccccc1` the Potency was “inactive”. With `CCCCC(CC)COC(C)=O` (stereo not given) the Potency was “inactive”. In the case of `CC(=O)[C@@]1(O)CC[C@H]2[C@@H]3CCC4=CC(=O)CC[C@]4(C)[C@H]3CC[C@@]21C`, the Potency is reported as “inactive”. In the case of `CC1=C(CC(=O)O)c2cc(F)ccc2/C1=C\c1ccc(S(C)=O)cc1` (stereo not given), the Potency is reported as “inactive”. In the case of `COC(=O)c1ccccc1O`, the Potency is reported as “inactive”. With `CC(C)Cc1ccccc1` the Potency was “inactive”. With `CCC(=O)O` the Potency was “inactive”. With `Cc1cc(=O)[nH]c(C(C)C)n1` the Potency was “inactive”. With `C[C@@H]1O[C@@H](OC[C@H]2O[C@@H](Oc3c(-c4ccc(O)c(O)c4)oc4cc(O)cc(O)c4c3=O)[C@H](O)[C@@H](O)[C@@H]2O)[C@H](O)[C@H](O)[C@H]1O` the Potency was “inactive”. With `CCOC(=O)C1OC1c1ccccc1` (stereo not given) the Potency was “inactive”. In the case of `Oc1ccc2ccccc2c1`, the Potency is reported as “inactive”. For `O=C(Cl)c1c(Cl)c(Cl)c(C(=O)Cl)c(Cl)c1Cl`, the Potency was “inactive”. In the case of `CCc1ccc(O)cc1`, the Potency is reported as “inactive”. For `CN(C)c1cccc(O)c1`, the “fluorescence, % of fluorescent control” value was 2.71% [at 95.7 µM]. With `CCCCCCOC(C)=O` the Potency was “inactive”. With `Oc1ccc2ccccc2c1N=Nc1ccccc1` the Potency was “inactive”. With `C=C(C)C(=O)OCCCCCC` the Potency was “inactive”. With `CC#C[C@]1(O)CC[C@H]2[C@@H]3CCC4=CC(=O)CCC4=C3[C@@H](c3ccc(N(C)C)cc3)C[C@@]21C` the Potency was “inactive”. For `CC(C)(CO)COC(=O)C(C)(C)CO`, the Potency was “inactive”. In the case of `OCCOCCOCCOCCO`, the Potency is reported as “inactive”.
